Rows were chosen to be rich in hits. Some 2.4% of all compounds tested hit in one or more screens of this group.
D2 ag-1 – agonists of human D2 dopamine receptor (beta-arrestin) | P14416 | DiscoveRx PathHunter D2 beta-arrestin, luminescence, 90 min; 100% = 57 uM dopamine signal | activation, % (concentration not given with the values) | 0.084% of 360,000 active | AID 624465; in the data active means activation above about 40%; inconclusive means between about 15% and that limit
Target sequence (P14416 whole entry, looked up): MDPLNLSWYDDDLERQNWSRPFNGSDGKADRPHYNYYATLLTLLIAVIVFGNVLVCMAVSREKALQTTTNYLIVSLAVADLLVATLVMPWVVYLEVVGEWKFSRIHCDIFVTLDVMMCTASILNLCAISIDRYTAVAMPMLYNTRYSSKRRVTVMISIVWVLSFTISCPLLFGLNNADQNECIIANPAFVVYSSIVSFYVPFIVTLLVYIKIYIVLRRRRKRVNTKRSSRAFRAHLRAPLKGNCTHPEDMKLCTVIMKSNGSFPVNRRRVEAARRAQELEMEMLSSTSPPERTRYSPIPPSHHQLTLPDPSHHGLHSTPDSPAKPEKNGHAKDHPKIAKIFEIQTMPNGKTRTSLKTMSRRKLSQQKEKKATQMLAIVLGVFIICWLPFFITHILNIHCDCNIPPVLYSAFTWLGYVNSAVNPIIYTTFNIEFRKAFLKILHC
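Agonist mode: compounds alone added to overnight-plated D2 PathHunter cells for 90 min at 37 C, with 57 uM final dopamine (EC100) defining full response. Beta-arrestin recruitment detected by chemiluminescent reagent, read after 1 h at ambient temperature.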
D2 PAM-1 – positively modulates the human D2 dopamine receptor allosterically; P14416; HEK293 T-REx D2, calcium flux, EC20 dopamine potentiation; potentiation, % at 10 µM; 0.34% of 340,000 active;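 active means potentiation over 3 SD above the plate norm, cut at about 30% in these data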; further: 0% is about no effect
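Using a no-wash calcium dye in inducible, force-coupled HEK293 Trex cells expressing D2, we tracked fluorescence each second for 180 s after compound, then for 180 s after EC20 dopamine to detect augmented signalling.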
D2 ag-2 – D2 dopamine receptor (human) agonism; HEK293 T-REx D2 cells, calcium flux agonist mode; 0.53% of 340,000 active; P14416; activation, % at 2 µM; AID 485358;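 active means activation over 3 SD above normal in the single-dose calcium agonist read, cut at about 30% in these data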; further: 0% is about no effect
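HEK293 Trex D2 cells, tetracycline-induced, o/n 30 C 5% CO2; no-wash Ca dye, RT 30–90 min; 10-cycle baseline, 23 nl cpd added, kinetic Ca read 180 s; agonist hits = positive Ca response.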
D2 antagonist – D2 dopamine receptor (human) antagonism | P14416 | HEK293 TREx D2 cells, calcium flux, dopamine EC80 | inhibition, % at 10 µM | 2% of 340,000 active; in the data active means inhibition above about 30%; inactive means below that, where a call was filed; further: 0% is about no effect
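Cells plated overnight at 30 C with tetracycline; no-wash calcium dye, 30–90 min RT; 10 s baseline; compound pinned; 180 s read; EC80 dopamine added; another 180 s read.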
D2 PAM-2 – positive allosteric modulators of human D2 dopamine receptor; P14416; DiscoveRx D2 beta-arrestin cells, luminescence, 90 min; 100% = 57 uM dopamine signal; potentiation, % (no concentration beside the values); 0.23% of 360,000 active; AID 624464; in the data active means potentiation above about 50%; inconclusive means mostly about 30% to 49%
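D2 cells co-treated with compound plus 50 nM dopamine (EC20) for 90 min at 37 deg C to detect potentiation. Beta-arrestin recruitment was read as enzyme-fragment luminescence after 1 h at ambient temperature. Full response was set by 57 uM dopamine.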
D3 arrestin ag – confirmation of human D3 dopamine receptor agonists, beta-arrestin. DiscoveRx D3 beta-arrestin cells, luminescence, 90 min. AID 720506. 4% of 2,300 active. shares compounds with D2 ag-2. Potency, µM (highest dose often 76.9 µM), inactives show at the highest dose activation, actives largely listed as activators;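 further: potency means the concentration at half of the fitted maximal effect; 100% = dopamine control response; nearly all actives have a fitted effect of over 70% in size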
D2 ag-3 – D2 receptor agonism, beta-arrestin counterscreen. shares compounds with D2 ag-2. DiscoveRx PathHunter D2 beta-arrestin, luminescence, 90 min; response scale: percent relative to full dopamine signal. Potency, µM (doses to about 76.9 µM), for the others: at the highest dose activation, usual class: activators. 5.9% of 2,300 active. AID 720507; further: potency means the concentration at half of the fitted maximal effect; % of control where 0% means no effect; nearly all actives have a fitted effect of over 70% in size
* marks the source's active call; other numbers are inactive results; ? = inconclusive; / = not tested or not shown. Unless noted, the call rests on the fitted dose curve; in most records, active means well fitted activation curve with a large enough effect; inconclusive means small, poorly fitted or top-dose-only effect; inactive means flat fitted curve, though single readings scatter.

SMILES	D2 ag-1	D2 PAM-1	D2 ag-2	D2 antagonist	D2 PAM-2	D3 arrestin ag	D2 ag-3
O=C(CCN1CCN(S(=O)(=O)c2ccc(Cl)cc2)CC1)Nc1ccccc1F	2	8	0	10	-1	/	/
COc1ccc(CCN(C)C(=O)C2CCN(Cc3ccc(C)cc3)CC2)cc1OC	1	-23	0	47*	-21	/	/
COc1ccc(NC(=O)N2CCN(C(=O)Nc3ccc(OC)cc3)CC2)cc1	-4	-3	0	10	-3	/	/
CCCS(=O)(=O)NCCc1csc2nc(-c3ccc(OC)cc3)nn12	/	9	0	/	/	/	/
CCCNC(=O)c1cnc2sc(N3CCCCCC3)nn2c1=O	/	13	-1	/	/	/	/
Cc1ccc(S(=O)(=O)N(C)C)cc1NC(=S)NC(=O)C12CC3CC(CC(C3)C1)C2	1	4	-1	9	10	/	/
CCc1ccc(CN(C)C(=O)c2cc(S(=O)(=O)N3CCOCC3)ccc2N2CCCC2)cc1	6	1	1	-10	-14	/	/
Nc1nc(CN2CCN(c3ccccc3)CC2)nc(N2CCCc3ccccc32)n1	?	/	/	/	54*	35µM*	?
O=C(CCN1CCN(c2ccccc2F)CC1)Nc1cccc(F)c1	-4	-24	81*	80*	-5	?	?
O=C(CSc1ncnc2scc(-c3ccc(F)cc3)c12)c1ccc2c(c1)OCCO2	1	1	50*	6	-20	8%	2%
CCOC(=O)c1cc(C)n(CC2CCC(C(=O)Nc3cc(OC)cc(OC)c3)CC2)c1C (stereo not drawn)	/	-7	4	/	/	/	/
CC(=O)Nc1ccc(NC(=O)CN2CCN(c3ccccn3)CC2)cc1	?	-19	82*	84*	11	?	?
CCC(=O)N1CCc2cc(S(=O)(=O)CCC(=O)NC3CCCCC3)ccc21	0	5	1	-2	-5	/	/
COc1cccc(CNc2ncnc3ccc(-c4c(C)noc4C)cc23)c1	/	-1	0	9	/	12%	18%
C=C(C)C(=O)Nc1nnc(-c2ccccc2C)s1	-1	10	0	52*	-23	-5%	-4%
CCCCN(CC)CCNC(=O)C1CCN(c2nnc(C)c3c(C)n(-c4ccc(C)cc4)nc23)CC1	/	-5	-1	/	/	/	/
Cc1nn(-c2ccc(F)cc2)c(-n2cccc2)c1C(=O)N1CCN(c2ccccc2F)CC1	/	1	-1	/	/	/	/
COc1ccc2c(c1)c(N1CCCC1=O)c(C(=O)Nc1cc(C)c(Cl)cc1OC)n2C	/	0	-1	/	/	/	/
Cc1ccc(NC(=O)CN(C)C(=O)c2cccc(S(=O)(=O)NCc3cccs3)c2)cc1	4	-19	0	-22	-6	/	/
CCCCOc1ccc(S(=O)(=O)NCc2csc(-c3ccc(OC)cc3)n2)cc1	/	-5	1	/	/	/	/
CCCCNC(=O)c1cnc2sc(N3CCCCCC3)nn2c1=O	/	-7	0	/	/	/	/
CCOC(=O)N1CCC(NCCNC(=O)c2ccc(Cl)cc2)CC1	0	-26	0	59*	-29	/	/
COc1cccc(NC(=O)CSC2=Nc3ccccc3C3=NC(CCC(=O)NC4CCCCC4)C(=O)N23)c1 (stereo not drawn)	/	8	/	/	/	/	/
CCCc1nc2ccc(NC(C)=O)cc2c(=O)n1Cc1ccccc1Cl	-2	1	0	-1	-2	-7%	0%
O=C(c1cc2ccccc2o1)N1CCN(CCOc2ccccc2)CC1	?	-38	76*	96*	-27	0.2µM*	?
SMILES	D2 ag-1	D2 PAM-1	D2 ag-2	D2 antagonist	D2 PAM-2	D3 arrestin ag	D2 ag-3
O=C(CCN1CCN(c2ccccn2)CC1)Nc1ccc(F)cc1	12	-24	69*	67*	-17	?	29%
CCC(C)COC(c1ccccc1)(c1ccccc1)C(Oc1nc(C)cc(C)n1)C(=O)O (stereo not drawn)	9	-7	1	-4	1	/	/
Cc1ccc(CNC(=O)C2CCN(S(=O)(=O)c3cc(-c4noc(C)n4)ccc3C)CC2)cc1	/	8	0	/	/	/	/
Cc1c(O)ccc(C(=O)CN2CCN(c3ccccc3F)CC2)c1O	-1	11	4	-12	-17	/	/
COc1cc(NC(=O)CN(C)S(=O)(=O)c2ccc3[nH]c4c(c3c2)CCCC4)cc(OC)c1OC	/	-8	-1	/	/	/	/
O=C(NCC(c1ccco1)N1CCN(c2ccccc2F)CC1)C1CCCCC1 (stereo not drawn)	?	-31	77*	59*	-6	?	?
COc1ccccc1CN(C)C(=O)CN1CCN(C(=O)c2cccs2)CC1	14	-26	72*	29	12	9%	?
CCOC(=O)N1CCN(C(=O)c2ccc3c(c2)N(Cc2ccccc2F)C(=O)c2ccccc2S3(=O)=O)CC1	/	2	0	/	/	/	/
CCCC(=O)N1CCc2cc(OC)c(OC)cc2C1COc1ccccc1OC (stereo not drawn)	1	10	-1	/	-3	/	/
CCCCC(Sc1nc2cc3c(cc2c(=O)n1CCCC(=O)NCc1ccc(OC)cc1)OCO3)C(=O)OCC (stereo not drawn)	/	9	1	/	/	/	/
COc1cc(OC)cc(C(=O)NCc2ccc3c(c2)CCN3C(=O)c2ccccc2)c1	/	0	0	/	/	/	/
CC(=O)c1c(C)[nH]c(C(=O)OCC(=O)Nc2nnc(-c3ccccc3)o2)c1C	5	-2	0	35*	2	2%	-2%
COc1ccc(-n2c(SCc3ccccc3)nc3c([nH]c4ccccc43)c2=O)cc1	/	-3	1	/	/	/	/
COc1ccc(NC(=O)CCN2CCN(Cc3ccccc3)CC2)c(OC)c1	3	-6	12	41*	-40	20%	9%
Cc1ccc(C(=O)CN2CCN(c3ccccn3)CC2)c(C)c1	?	/	/	/	4	?	?
O=C(O)/C=C/C(=O)NCCCc1ccccc1	-2	6	0	14	-3	-3%	-4%
COc1ccc(C(=O)/C=C/c2cc(OC)c(O)c(OC)c2)c(F)c1	-4	0	26	33*	-27	3%	-6%
O=C1CCN(CCCc2ccccc2)CCN1[C@H](CO)c1ccccc1	0	8	0	23	-15	?	20%
COC(=O)c1ccc(-c2ccc(/C=N/N3C(=O)C4C5C=CC(C6CC56)C4C3=O)o2)cc1 (stereo not drawn)	-2	-3	0	1	-5	/	/
COc1ccc(OC)c(NC(=O)Cn2c(=O)c3cccn3c3ccccc32)c1	/	6	0	/	/	/	/

Screening results as filed in PubChem BioAssay.
